This is a sample that favours compounds with a hit; in the whole collection about 31% have one here.
CYP2C9 inh: inhibitors of human CYP2C9. P11712. CYP2C9 Supersomes, luciferin-H conversion, luminescence. inhibition, % at 5 µM. hit rate 20% among 96,000;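 active = blocking of liver enzyme CYP2C9 beyond about 50% at 5 µM, limit read from the data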
Target sequence (P11712 whole entry, looked up): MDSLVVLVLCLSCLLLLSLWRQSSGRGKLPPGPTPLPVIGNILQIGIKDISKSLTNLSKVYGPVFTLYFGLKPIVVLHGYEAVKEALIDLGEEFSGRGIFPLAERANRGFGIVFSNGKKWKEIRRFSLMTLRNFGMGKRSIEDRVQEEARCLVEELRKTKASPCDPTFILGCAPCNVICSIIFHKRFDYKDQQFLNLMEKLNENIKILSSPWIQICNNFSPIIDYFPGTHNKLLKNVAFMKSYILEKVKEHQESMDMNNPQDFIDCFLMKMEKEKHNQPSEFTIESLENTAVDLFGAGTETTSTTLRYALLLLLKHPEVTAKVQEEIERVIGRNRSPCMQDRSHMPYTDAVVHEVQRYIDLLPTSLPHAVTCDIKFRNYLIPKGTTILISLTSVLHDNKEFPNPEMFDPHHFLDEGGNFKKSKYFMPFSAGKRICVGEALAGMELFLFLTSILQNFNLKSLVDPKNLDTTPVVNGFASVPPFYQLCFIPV
CYP2C19 inhib: inhibitors of human CYP2C19 | P33261 | CYP2C19 Supersomes, luciferin-H EGE luminescence, 30 min | inhibition, % at 5 µM | hit rate 21% among 96,000;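 active = CYP2C19 inhibition above a set limit at 5 µM in the primary screen, cut at about 50% in these data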;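 also: plate controls were negative control wells for no effect and 2.5 mM tranylcypromine positive control for full effect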
CYP2C19 act: cytochrome P450 2C19 (human) activation | P33261 | recombinant CYP2C19, luciferin-H EGE luminescence; active compounds read high; 0 = fully inhibited enzyme, 1 = untreated enzyme | activation factor at 5 µM | 96,000 tested, under 10 active;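 active = activation factor of at least 2 at 5 µM in the primary screen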;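 also: 0 = wells with 2.5 mM tranylcypromine and 1 = vehicle-only wells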
CYP2C9 activ: activators of human CYP2C9; P11712; recombinant CYP2C9, luciferin-H conversion, luminescence; active compounds read high; factor 1 = untreated enzyme, 0 = blocked; activation factor at 5 µM; hit rate 1.4% among 96,000; AID 1024;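 active = activation factor of 2 or more for CYP2C9 at a 5 µM dose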;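 also: 0 = sulfaphenazole-blocked wells and 1 = vehicle-only wells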
Active calls of the source: *.

Cc1ccc(OCc2nc(C#N)c(NCc3ccc4c(c3)OCO4)o2)cc1 was read as CYP2C9 inh 99.1*, CYP2C19 inhib 98.2*, CYP2C19 act 0 and CYP2C9 activ 0.
COc1cccc2c(=O)n(CC(=O)N3CCCCC3)ccc12 was read as CYP2C9 inh -24.2, CYP2C19 inhib 25.5, CYP2C19 act 0.7 and CYP2C9 activ 1.2.
`CCOC(=O)c1cnc2c(OC)cccc2c1N1CCN(c2ccc(OC)cc2)CC1` gave CYP2C9 inh 73.0*, CYP2C19 inhib 67.3*, CYP2C19 act 0.3 and CYP2C9 activ 0.3.
Screening C/C(N)=C(/C#N)C(=O)CSc1nc2ccc(C)cc2[nH]1 returned CYP2C9 inh 62.6*, CYP2C19 inhib 88.4*, CYP2C19 act 0.1 and CYP2C9 activ 0.4.
`Cc1onc(-c2c(Cl)cccc2Cl)c1C(=O)N/N=C(\N)COc1ccc(Cl)cc1` gave CYP2C9 inh 85.8*, CYP2C19 inhib -2.0, CYP2C19 act 1 and CYP2C9 activ 0.1.
Screening CCN(CC)S(=O)(=O)c1cccc(C(=O)N[C@H](C(=O)O)C(C)C)c1 returned CYP2C9 inh -5.7, CYP2C19 inhib -15.8, CYP2C19 act 1.2 and CYP2C9 activ 1.1.
Brc1cccc(-c2nnc3n2CCCCC3)c1 was read as CYP2C9 inh 9.2, CYP2C19 inhib 52.9*, CYP2C19 act 0.5 and CYP2C9 activ 0.9.
CCOc1ccc(C2NC(=O)C(C#N)=C(S)N2c2ccc(C)cc2)cc1OC (stereo not drawn) was read as CYP2C9 inh 46.7, CYP2C19 inhib -1.4, CYP2C19 act 1 and CYP2C9 activ 0.5.
Screening COc1ccc(/C=N/n2cnnc2SCc2ccccc2)cc1 returned CYP2C9 inh 32.6, CYP2C19 inhib 20.3, CYP2C19 act 0.8 and CYP2C9 activ 0.7.
CCc1c(C)sc2nc(C(C)C)nc(SCC(=O)N3CCc4ccccc4C3)c12 was read as CYP2C9 inh 96.6*, CYP2C19 inhib 21.0, CYP2C19 act 0.8 and CYP2C9 activ 0.
`O=C(Nc1cc(C(F)(F)F)ccc1N1CCOCC1)c1cccs1` gave CYP2C9 inh 14.6, CYP2C19 inhib 59.3*, CYP2C19 act 0.4 and CYP2C9 activ 0.9.
Screening COc1ccc(CCNC(=O)Cn2nnc(-c3cccs3)n2)cc1OC returned CYP2C9 inh 55.7*, CYP2C19 inhib 20.4, CYP2C19 act 0.8 and CYP2C9 activ 0.4.
CCOC(=O)C1CCCN(CC(=O)NC2=Nc3ccccc3N=C(C)C2c2ccccc2)C1 (stereo not drawn) was read as CYP2C9 inh 91.4*, CYP2C19 inhib 89.8*, CYP2C19 act 0.1 and CYP2C9 activ 0.1.
CS(=O)(=O)N(CC(=O)Nc1cccnc1)c1ccc2c(c1)OCO2 was read as CYP2C9 inh -0.7, CYP2C19 inhib 58.4*, CYP2C19 act 0.4 and CYP2C9 activ 1.
O=C(O)CC/C(=N\Nc1ccc(S(=O)(=O)N2CCCC2)cc1[N+](=O)[O-])c1cccs1 was read as CYP2C9 inh 98.7*, CYP2C19 inhib 5.2, CYP2C19 act 0.9 and CYP2C9 activ 0.
Cc1oc(-c2ccccc2F)nc1CSCC(=O)NCc1ccc2c(c1)OCO2 was read as CYP2C9 inh 74.6*, CYP2C19 inhib 78.5*, CYP2C19 act 0.2 and CYP2C9 activ 0.3.
`CCN1CCN(C(=S)c2ccc(OCC(=O)N3CCOCC3)cc2)CC1` gave CYP2C9 inh -1.3, CYP2C19 inhib 5.7, CYP2C19 act 0.9 and CYP2C9 activ 1.
For Cc1cc(C)c2cc(CN(CCO)C(c3nnnn3Cc3ccc(F)cc3)C(C)C)c(=O)[nH]c2c1 (stereo not drawn) the results were CYP2C9 inh 92.6*, CYP2C19 inhib 75.7*, CYP2C19 act 0.2 and CYP2C9 activ 0.1.
COc1ccc(S(=O)(=O)N2CCCC(C(=O)NCc3ccncc3)C2)cc1Cl (stereo not drawn) was read as CYP2C9 inh 97.5*, CYP2C19 inhib 100.0*, CYP2C19 act 0 and CYP2C9 activ 0.
`COc1ccc(CCN2CC3=C(C2=O)C(c2ccccc2)NC(=O)N3C)cc1OC` (stereo not drawn) gave CYP2C9 inh 19.9, CYP2C19 inhib 8.8, CYP2C19 act 0.9 and CYP2C9 activ 0.8.
For O=C(Cn1nc(C(F)F)cc1C1CC1)NCCC1=CCCCC1 the results were CYP2C9 inh 0.3, CYP2C19 inhib 67.5*, CYP2C19 act 0.3 and CYP2C9 activ 1.
For Cc1nn(C)cc1/C=N/NC(=O)C(C)(C)Oc1ccc(Cl)cc1 the results were CYP2C9 inh 27.9, CYP2C19 inhib 18.4, CYP2C19 act 0.8 and CYP2C9 activ 0.7.
